GPR7 antagonist: GPR7 receptor antagonists, primary screen, cell-based, fluorescence, single concentration | Neuropeptides B/W receptor type 1 (Homo sapiens), P48145 | GPR7-expressing cells, fluorescence antagonist assay | inhibition, % at 4.4 µM | 290,000 tested, 1.1% active; in the data active = inhibition above about 16%, passing the limit was not always enough;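 also: cells stimulated with the agonist NPW; 0% = agonist with vehicle and 100% = vehicle without agonist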
CHT PAM: CHT positive allosteric modulators, primary screen, cell-based, membrane potential dye, choline EC20. B-score at 10 µM. CHT-expressing cells; hits give high values; LV-AA mutant CHT in HEK293 cells. High affinity choline transporter 1 (Homo sapiens), Q9GZV3. 310,000 tested, 0.49% active. AID 488977, 2010;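 active = initial fluorescence not abnormally high and integrated response B-score, plate-corrected, over 3 SD above library mean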
Target sequence (Q9GZV3 whole entry, looked up): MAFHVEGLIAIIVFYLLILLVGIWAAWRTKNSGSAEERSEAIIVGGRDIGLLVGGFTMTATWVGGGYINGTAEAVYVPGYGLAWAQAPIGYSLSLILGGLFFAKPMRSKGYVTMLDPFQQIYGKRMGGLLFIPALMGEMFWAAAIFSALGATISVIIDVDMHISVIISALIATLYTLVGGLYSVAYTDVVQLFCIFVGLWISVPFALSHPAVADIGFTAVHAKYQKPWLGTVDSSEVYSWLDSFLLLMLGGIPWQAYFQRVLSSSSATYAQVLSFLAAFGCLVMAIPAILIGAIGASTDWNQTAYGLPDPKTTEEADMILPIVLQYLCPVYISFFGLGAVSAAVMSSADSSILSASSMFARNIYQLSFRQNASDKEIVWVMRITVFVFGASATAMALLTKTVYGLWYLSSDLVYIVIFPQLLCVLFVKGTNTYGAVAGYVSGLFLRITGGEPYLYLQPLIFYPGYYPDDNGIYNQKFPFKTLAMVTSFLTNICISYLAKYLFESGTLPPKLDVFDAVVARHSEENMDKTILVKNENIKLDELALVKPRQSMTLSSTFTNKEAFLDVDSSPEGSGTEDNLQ
Kir21 block: inhibitors of mouse Kir2.1 inward-rectifier potassium channel | HEK293-Kir2.1, FluxOR thallium flux fluorescence; hits give low values | B-score at 10 µM | 310,000 tested, 0.85% active | AID 1672, 2009;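 active = fluorescence ratio B-score at or below minus 3 SD of library scores, with starting-brightness B-score within 2 SD, cut at about -4.2 in these data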;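 also: channel flux triggered by added potassium and thallium sulfate stimulus; B-score of peak minus minimum fluorescence over baseline after thallium stimulus; more negative B-score means stronger Kir2.1 block with less thallium influx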
ANO1 activ: TMEM16A chloride channel activators or potentiators, primary screen, cell-based, HTS. HEK293 TMEM16A/YFP-H148Q/I152L, iodide quench fluorescence; hits give low values. 340,000 tested, 0.3% active. AID 623877, 2012. Anoctamin-1 (Mus musculus), Q8BHY3. B-score at 10 µM;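 active = fluorescence-ratio B-score plate-corrected deviation score at least 3 library SD below zero, with starting fluorescence score within 5 deviations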;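 also: channel opened by trigger with iodide after compound preincubation; score built on the fluorescence ratio of max minus min over baseline; more negative score means more quench and so TMEM16A activation or potentiation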
CHT block: inhibitors of human choline transporter CHT; CHT-expressing cells, membrane potential dye, choline response; hits give low values; High affinity choline transporter 1 (Homo sapiens), Q9GZV3; 310,000 tested, 0.86% active; B-score at 10 µM;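 active = B-score over 3 SD under the library average, and starting fluorescence ratio not unusually high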;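 also: choline stimulus applied at its EC90 after an EC20 pre-addition; B-score computed on integrated fluorescence ratio after choline addition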
TMEM16A inh: TMEM16A chloride channel inhibitors, primary screen, cell-based, HTS; 310,000 tested, 1.2% active; normalized B-score (activity score, 25-100; higher = stronger inhibition) at 10 µM; HEK293 TMEM16A/YFP iodide influx fluorescence, ionomycin;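 active = ratio plate-corrected score three or more library SD toward inhibition, starting fluorescence score within five deviations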;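 also: score derived from kinetic fluorescence span divided by baseline fluorescence per well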
CHT block conf: CHT inhibitors, confirmation, cell-based, membrane potential dye, duplicate; AID 493221, 2011; 2,400 tested, 70% active; CHT-expressing cells, choline membrane potential dye; LV-to-AA substituted CHT, HEK293 cells; shares compounds with CHT block; CHT activity remaining % of control (hits give low values), % at 10 µM;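 active = choline transporter activity left, mean of duplicates at 10 µM, below buffer-only control mean minus 3 SD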;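 also: depolarization triggered by choline at its EC90 following an EC20 pre-addition; 0% = hemicholinium-3 full block and 100% = buffer-only control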
HEK293 CHT ctr: membrane potential effects in parental HEK293, counter-screen for CHT inhibitor project, cell-based, membrane potential dye. choline response; active = decrease or increase beyond buffer ±3SD. 2,400 tested, 4% active. shares compounds with CHT block. membrane potential ratio readout (active if shifted either direction beyond buffer ±3SD; no single direction) at 10 µM;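 also: parental cells lack the transporter so any hit is non-specific; ratio is peak minus trough fluorescence over baseline after EC90 choline challenge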
* = called active by the depositor; i = inactive; . = no result given. This is a sample that favours compounds with a hit; in the whole collection about 3.7% have one here.

SMILES	GPR7 antagonist	CHT PAM	Kir21 block	ANO1 activ	CHT block	TMEM16A inh	CHT block conf	HEK293 CHT ctr
COc1ccc2c(c1)CC(C)C/C2=N\NC(=O)c1ccco1 (stereo not given)	0.3	i	-0.14	i	-9.52*	i	57.5%*	i
O=S(=O)(Nc1nc2ccccc2nc1Nc1cccc(S(=O)(=O)N2CCCCC2)c1)c1ccccc1	-6.6	i	-3.95	i	-7.36*	100*	52.7%*	i
CCOC(=O)CC1(C)NC(=O)c2c(C)sc(C(=O)OCC)c2N1 (stereo not given)	-15.3	i	-1.17	i	i	i	.	.
C/C(Cl)=C\Cn1c(O)c(N=O)c2ccccc21	-15.3	i	-0.04	i	-7.06*	i	50.5%*	i
CC(C)c1ccc(NC(=O)c2ccc3c(c2)C(=O)N(Cc2cccnc2)C3=O)cc1	1.3	i	1.67	i	i	i	.	.
COc1ccccc1-c1c(-c2ccc(OCC(=O)NN)cc2O)n[nH]c1C(F)(F)F	-5.8	i	0.44	i	i	i	.	.
CS(=O)(=O)c1ccc2nc(NC(=O)CCNC(=O)c3ccc(Cl)cc3)sc2c1	.	.	.	i	.	.	.	.
Cc1ccc(NC(=S)NNC(=O)C2CC2c2ccc(C)cc2)cc1 (stereo not given)	-12.2	i	-1.17	i	-5.55*	i	58.5%*	i
COc1ccc(NC(=O)N2CCC(n3cnc4ccccc43)CC2)cc1	-17.5	i	0.78	i	-5.81*	i	37.5%*	i
COc1ccc(N(C)S(=O)(=O)c2ccc(Cl)c(C(=O)NCC(C)(C)N3CCOCC3)c2)cc1	.	.	.	i	.	.	.	.
C=CCn1c(CSc2nc3ccccc3s2)nnc1SCC(=O)NCc1ccccc1	-4.9	i	-5.22*	i	-5.62*	i	62.3%*	i
CCc1nc(SCc2ccc(Cl)cc2)n[nH]1	-2.2	i	0.14	i	i	i	.	.
O=C(CN1C(=O)NC2(CCCCCC2)C1=O)NCCc1ccc(F)cc1	.	.	.	i	.	.	.	.
CCN1CCCC1CNC(=O)c1ccc2c(c1)N(Cc1ccccc1F)C(=O)c1ccccc1S2(=O)=O (stereo not given)	5.2	i	0.52	i	-5.31*	i	54.5%*	i
Nc1ccc(CSc2ccc(Cl)cc2)cc1	-4.2	i	2.39	i	i	i	.	.
C=CC[C@H](CC(=O)NCCO)C(=O)N[C@@H](COC(=O)[C@H](CC=C)CC(=O)OC(C)(C)C)Cc1ccccc1	.	.	.	i	.	.	.	.
CN(Cc1ccccc1)C1CCCN(C(=O)c2ccc(Cl)s2)C1 (stereo not given)	-4.9	i	-0.14	i	i	i	.	.
COc1ccc(CN2CCN(CC=C(C)C)C(CCO)C2)cc1Cn1cccn1 (stereo not given)	-2.5	i	-0.02	i	-5.97*	i	64.0%*	i
N#CCc1ccc(OC(=O)c2ccncc2)cc1	.	i	-0.35	i	i	i	.	.
O=C(Nc1cc(F)ccc1F)C1CCCN(c2ncnc3c2nc2n3CCCCC2)C1 (stereo not given)	0.2	i	-1.64	i	-6.01*	i	46.1%*	i
Cc1ccc(NC(=O)CNC(=O)Cn2cnc3sc(C)c(C)c3c2=O)cc1F	-9.7	i	1.63	i	i	i	.	.
Cc1ccccc1Nc1nc(N)nc(CCl)n1	-5.8	i	-1.79	i	i	i	.	.
CCCc1cc(C(=O)NNC(=S)NC(C)c2ccccc2)cs1 (stereo not given)	-1.6	i	0.41	i	-6.19*	i	18.0%*	i
C=CCN(CC=C)S(=O)(=O)c1ccc2nc(NC(=O)C(C)C)sc2c1	3.5	i	.	i	-7.28*	i	42.6%*	i
O=C(CCC(=O)N1CCN(c2ccccc2F)CC1)N1CCN(c2ccc(F)cc2)CC1	-14.3	i	-0.76	i	-5.38*	i	68.6%*	i
SMILES	GPR7 antagonist	CHT PAM	Kir21 block	ANO1 activ	CHT block	TMEM16A inh	CHT block conf	HEK293 CHT ctr
O=[N+]([O-])c1c(N2CCN(CCO)CC2)nc2ccccn12	-0.5	i	-1.71	i	i	i	.	.
COc1ccc(C(=O)OCC(=O)NC(C)CCc2ccccc2)c(OC)c1 (stereo not given)	0.1	i	-1.81	i	-5.73*	i	i	i
CCN1C(=O)c2ccccc2S(=O)(=O)c2ccc(C(=O)NCCCN(CC(C)C)CC(C)C)cc21	-8.6	i	-0.12	i	i	i	.	.
CC1Cc2ccccc2N1C(=O)CCS(=O)(=O)c1ccc2c(c1)NC(=O)CS2 (stereo not given)	-18.8	i	-1.9	i	-4.99*	i	i	i
Cc1ccc2[nH]c(=O)c(CN(CCCN(C)C)C(=S)NCCc3ccccc3)cc2c1	19.9	i	-3.34	i	i	i	.	.
CCN(CC)S(=O)(=O)c1cc(C(=O)N2CCc3ccccc32)ccc1Cl	-9.1	i	-0.78	i	-5.84*	i	66.7%*	i
COc1cc(C=Nc2cccc(C)c2)c(O)c([N+](=O)[O-])c1	-6.3	i	-2.32	i	-6.91*	i	68.0%*	i
CCc1cccc(C)c1NC(=O)c1ccc(CN2CCc3ccccc3C2)cc1	-15.0	i	-0.11	i	-5.44*	i	70.8%*	i
O=C(C[n+]1cccc(Br)c1)c1ccccc1	-1.7	i	1.1	i	-6.02*	i	18.1%*	i
CC1CCCCC1NC(=O)Cn1nnc(-c2ccc(Cl)cc2)n1 (stereo not given)	20.6	i	-0.75	i	-6.29*	i	66.2%*	i

Assay outcomes as filed in PubChem BioAssay.
